# Assay results taken from PubChem BioAssay.
# Active and inactive are the calls of the source.
# Assays:
# [1] = test system: Plasmodium falciparum Sir2 (PF13_0152, Sir2A); assay: Plasmodium falciparum Sir2A binding compounds – biochemical, small-molecule microarray, 635 nm fluorescence, primary screen (AID 1098); settings: fluorescence 635 nm, higher = more signal;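 also: score merges spot fluorescence intensity with its signal-to-noise ratio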
# [2] = probe aDKK1 binding to arrayed compounds – biochemical, biotinylated probe, 635/667 nm fluorescence, primary screen (AID 1099); settings: small-molecule microarray, higher = more signal;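 also: score merges 667nm spot fluorescence with signal to noise across triplicate slides; reference of the scale not given here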
# [3] = probe aCHRDL2 binding to arrayed compounds – biochemical, biotinylated probe, 635/667 nm fluorescence, primary screen (AID 1100); settings: small-molecule microarray, higher = more signal
# [4] = change in splice reporter luminescence, either direction, cell-based, HEK293, spliceosome inhibition project, primary screen (AID 1101); settings: HEK293 splicing luciferase reporter, 24 h, higher = more signal, called active from +8 up or from −8 down;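 also: HEK293 cells carrying a splicing-competent luciferase reporter gene; test concentration not given here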
# [5] = target: Fibroblast growth factor 10 (Homo sapiens) (UniProt O15520); assay: compounds binding fibroblast growth factor 10 – biochemical, small-molecule microarray, 635 nm fluorescence, primary screen (AID 1102); settings: FGF10 binding, fluorescence 635 nm, higher = more signal
# Fibroblast growth factor 10 (Homo sapiens), sequence (O15520 whole entry, looked up): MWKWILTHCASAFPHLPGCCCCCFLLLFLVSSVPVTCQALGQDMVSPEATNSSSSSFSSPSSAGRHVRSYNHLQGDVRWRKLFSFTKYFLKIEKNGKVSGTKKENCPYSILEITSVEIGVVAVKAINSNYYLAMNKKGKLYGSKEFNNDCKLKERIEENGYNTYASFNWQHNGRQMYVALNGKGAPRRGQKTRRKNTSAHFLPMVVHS
# [6] = test system: glycogen synthase kinase-3 (GSK3A per assay name; protocol says GSK3B); assay: compounds binding glycogen synthase kinase-3 – biochemical, small-molecule microarray, 635 nm fluorescence, GSK3A, primary screen (AID 1103); settings: fluorescence 635 nm, higher = more signal; also: the record names both GSK3A and GSK3B
# [7] = target: Epidermal growth factor receptor (Homo sapiens) (UniProt P00533); assay: compounds binding epidermal growth factor receptor – biochemical, small-molecule microarray, 635 nm fluorescence, primary screen (AID 1104); settings: EGFR binding, higher = more signal;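 also: score merges 667 nm emission intensity with spot signal to noise over triplicate slides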
# Epidermal growth factor receptor (Homo sapiens), sequence (P00533 whole entry, looked up): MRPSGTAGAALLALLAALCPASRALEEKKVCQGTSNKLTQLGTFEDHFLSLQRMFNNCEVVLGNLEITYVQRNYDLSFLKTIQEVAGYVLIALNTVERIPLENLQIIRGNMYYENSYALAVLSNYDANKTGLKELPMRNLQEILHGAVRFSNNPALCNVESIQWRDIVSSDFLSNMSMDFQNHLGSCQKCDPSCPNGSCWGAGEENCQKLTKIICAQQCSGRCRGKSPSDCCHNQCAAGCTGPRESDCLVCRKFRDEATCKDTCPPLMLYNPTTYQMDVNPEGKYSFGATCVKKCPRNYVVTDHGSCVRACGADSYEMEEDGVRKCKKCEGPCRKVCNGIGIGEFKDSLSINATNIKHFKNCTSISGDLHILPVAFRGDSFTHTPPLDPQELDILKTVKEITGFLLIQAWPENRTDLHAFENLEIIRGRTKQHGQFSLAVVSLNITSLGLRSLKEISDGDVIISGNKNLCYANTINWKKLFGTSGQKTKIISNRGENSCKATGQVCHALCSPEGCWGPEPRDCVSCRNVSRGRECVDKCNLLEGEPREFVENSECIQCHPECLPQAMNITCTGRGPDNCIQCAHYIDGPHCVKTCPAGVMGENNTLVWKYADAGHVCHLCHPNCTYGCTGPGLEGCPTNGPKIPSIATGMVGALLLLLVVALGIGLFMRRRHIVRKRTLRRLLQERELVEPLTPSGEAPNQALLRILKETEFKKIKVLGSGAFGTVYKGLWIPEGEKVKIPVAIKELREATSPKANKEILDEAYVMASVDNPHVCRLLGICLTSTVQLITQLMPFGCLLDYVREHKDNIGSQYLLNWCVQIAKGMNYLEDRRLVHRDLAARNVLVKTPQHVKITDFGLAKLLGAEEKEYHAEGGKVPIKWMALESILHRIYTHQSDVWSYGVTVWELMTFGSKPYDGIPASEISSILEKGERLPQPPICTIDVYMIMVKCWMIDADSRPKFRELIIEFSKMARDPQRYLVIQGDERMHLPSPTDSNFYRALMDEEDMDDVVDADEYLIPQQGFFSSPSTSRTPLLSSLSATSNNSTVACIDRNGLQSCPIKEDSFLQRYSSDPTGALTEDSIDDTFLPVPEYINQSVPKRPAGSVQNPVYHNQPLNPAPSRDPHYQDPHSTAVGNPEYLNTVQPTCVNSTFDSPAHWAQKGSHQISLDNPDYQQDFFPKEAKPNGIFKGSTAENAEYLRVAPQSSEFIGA
# [8] = target: Follistatin-related protein 3 (Homo sapiens) (UniProt O95633); assay: compounds binding follistatin-related protein 3 – biochemical, small-molecule microarray, 635 nm fluorescence, primary screen (AID 1105); settings: FSTL3 binding, higher = more signal;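 also: score merges emission near 667 nm and signal to noise per printed spot across three slides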
# Follistatin-related protein 3 (Homo sapiens), sequence (O95633 whole entry, looked up): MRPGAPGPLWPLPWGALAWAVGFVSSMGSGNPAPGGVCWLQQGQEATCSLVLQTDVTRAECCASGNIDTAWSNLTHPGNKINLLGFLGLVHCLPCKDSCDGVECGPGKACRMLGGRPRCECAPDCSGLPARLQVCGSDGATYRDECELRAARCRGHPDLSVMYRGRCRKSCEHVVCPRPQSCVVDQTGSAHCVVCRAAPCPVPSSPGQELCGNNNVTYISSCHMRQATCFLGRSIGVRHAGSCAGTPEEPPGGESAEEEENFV
# [9] = target: Dickkopf-related protein 1 (Homo sapiens) (UniProt O94907); assay: small molecules binding DKK1 protein – biochemical, small-molecule microarray, 635 nm fluorescence scan, primary screen (AID 1106); settings: higher = more signal;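 also: score merges emission near 667 nm with signal to noise over three replicate slides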
# Dickkopf-related protein 1 (Homo sapiens), sequence (O94907 whole entry, looked up): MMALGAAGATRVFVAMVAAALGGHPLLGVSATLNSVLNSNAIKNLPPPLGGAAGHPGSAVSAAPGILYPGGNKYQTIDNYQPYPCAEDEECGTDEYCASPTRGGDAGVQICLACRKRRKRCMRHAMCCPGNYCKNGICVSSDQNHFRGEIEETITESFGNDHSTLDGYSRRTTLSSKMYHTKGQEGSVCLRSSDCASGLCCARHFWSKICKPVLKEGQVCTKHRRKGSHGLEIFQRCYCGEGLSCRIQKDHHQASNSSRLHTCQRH
# [10] = test system: Inhibin beta A chain (activin A); assay: small molecules binding activin A – biochemical, small-molecule microarray, 635 nm fluorescence scan, primary screen (AID 1107); settings: INHBA, higher = more signal;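 also: mouse activin A protein probed at 4.33 µg/mL on printed slides; score merges bound-protein fluorescence near 667 nm with spot signal-to-noise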
SMILES,composite z-score [1],composite z-score [2],composite z-score [3],z-score [4],composite z-score [5],composite z-score [6],composite z-score [7],composite z-score [8],composite z-score [9],composite z-score [10]
CCN(CC)c1ccc(N2CC=CC34O[C@@H]5/C=C\CCCOC(=O)C5[C@H]3C(=O)N(CCCCCO)[C@@H]4C2=O)cc1 (stereo not given in full),0.643,0.123,0.397,0.643 (inactive),-1.47,-1.4,-0.983,-1.42,-1.01,-0.399
COC(=O)[C@@]1(Cc2ccc(OC)cc2)[C@H]2c3cc(C(=O)N(C)C)n(Cc4cc(F)c(F)c(F)c4)c3C[C@H]2CN1C(=O)c1ccccc1,0.85,1.59,1.03,-2.2 (inactive),0.519,1.02,0.261,0.745,-0.958,0.882
COCCCNC(=O)[C@@]1(Cc2ccccc2I)c2ccccc2C(=O)N(Cc2ccccc2Cl)[C@H]1c1ccc(CO)cc1,0.506,0.0418,-0.261,-0.964 (inactive),-0.0568,0.575,-0.0316,0.3,0.186,0.712
CCOC(=O)C[C@H]1[C@H](OC(=O)Cc2ccc3c(c2)OCO3)[C@@H](NC(=O)c2ccccc2)c2cc(OCCCO)ccc2N1C(=O)c1ccccc1,-0.0111,-0.0126,-0.0843,-0.299 (inactive),0.603,0.505,0.437,0.371,0.276,0.524
C=C(C(=O)CC[C@H](OC(=O)c1cccnc1)c1ccc(OCCO)cc1)C(C)C,1.56,-0.175,-0.049,1.77 (inactive),1.34,-0.0404,0.0365,0.721,-0.17,0.958
COCC1=C([C@H](O)CCc2ccccc2)[C@H](CO)[C@@H]2C(=O)N(C)C(=O)[C@@H]2C1,-0.129,-0.541,-0.578,0.559 (inactive),0.397,0.189,0.456,0.0826,0.408,0.42
COCCCNC(=O)[C@@]1(Cc2ccccc2CN=[N+]=[N-])N=C(c2ccc(OCCCO)cc2)O[C@H]1c1ccccc1N=[N+]=[N-],1.61,1.05,1.28,-1.26 (inactive),1.35,1.22,0.15,0.706,0.0902,0.542
O=C(NCc1ccccc1)[C@]1(Cc2ccccc2)N=C(c2ccc(OCCCO)cc2)O[C@@H]1c1ccccc1,-0.0602,0.857,0.75,-0.0706 (inactive),0.154,0.789,0.178,-0.11,-0.565,0.672
COc1ccccc1CN1C(=O)c2ccccc2[C@@H](C(=O)NCC(C)C)[C@@H]1c1ccc(CO)cc1,1.05,0.543,0.705,-0.8 (inactive),0.773,-0.0674,-0.318,0.0144,0.213,0.002
CN1C(=O)C2C=CC(C(O)C3CCCCC3)N(N(c3ccccc3)c3ccccc3)C2C1=O (stereo not given),-0.941,0.993,0.895,1.12 (inactive),0.189,-1.14,-1.34,-1.14,-1.28,1.48
COC(=O)[C@@]1(Cc2ccc(OC)cc2)[C@H]2c3cc(C(=O)N4CCCC4)n(CCF)c3C[C@H]2CN1C(=O)c1ccccc1,1.05,2.71,1.56,-2.55 (inactive),1.35,0.383,1.46,0.942,-0.226,0.823
C/C=C/[C@@H](CCn1cc([C@H](O)c2ccccc2)nn1)[Si](C)(C)c1ccc(OC)cc1,1.53,-0.414,0.476,-0.406 (inactive),-0.71,-0.507,-0.849,-0.748,-0.0219,0.0838
COCCCNC(=O)[C@@]1(Cc2ccccc2N=[N+]=[N-])N=C(c2ccc(OCCCO)cc2)O[C@H]1c1ccccc1CN=[N+]=[N-],0.953,1.19,1.18,-0.456 (inactive),1.43,1.21,0.0402,0.511,-0.338,1.21
C[C@@]1([C@@H](NC(=O)c2cccs2)c2ccc(-c3ccccc3)cc2)C[C@H]1C1CCCCC1,0.385,-0.336,0.126,-3.26 (inactive),-0.728,-1.74,-0.84,-0.671,0.0374,1.49
